Wnt act – activators of Wnt/beta-catenin signaling. actives 1.2% (n = 300,000). Wnt/beta-catenin reporter cell assay, activator, plate reader. activation, % at 9.35 µM; in the data active = activation above about 30%, passing the limit was not always enough; inconclusive = no clear call, values can overlap the other calls
PvdQ inh – blocks Pseudomonas aeruginosa PvdQ acylase activity | inhibition, % at 10 µM | purified PvdQ acylase, fluorescence plate reader | actives 0.063% (n = 340,000); in the data active = inhibition above about 30%, passing the limit was not always enough; inconclusive = no clear call, values can overlap the other calls
Glyco luc inh – blocks N-linked glycosylation in D54 reporter cells; actives 0.23% (n = 360,000); reporter increase, % at 12.5 µM; D54 ERlucT glycosylation luciferase reporter, 24 h; percent of 100 nM tunicamycin response; AID 588692;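 active = mean luciferase reporter signal, scaled so untreated is 0 and the glycosylation-blocking control 100, at or above a set limit in every replicate; inconclusive = mean reaches the limit but not every replicate does; inactive = mean below the limit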;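 note: luciferase carries N-glycosylation sites so blocking glycosylation raises the light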
esBAF inh – blocks esBAF chromatin remodeling in mouse ES cells; reporter increase, % at 12.5 µM; AID 602393; actives 2% (n = 350,000); Bmi1-luciferase knock-in reporter, 24 h; 100% = twice the neutral-well signal; in the data active = activation above about 40%; inconclusive = no clear call, values can overlap the other calls;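 note: a rise in the Bmi1 reporter signal indicates esBAF inhibition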
Vif imaging – inhibitors of HIV Vif; HEK293T cells, Vif self-association by quenched fluorescence, imaging, 24 h; actives 0.35% (n = 340,000); inhibition, % at 7.49 µM; AID 602346; in the data active = inhibition above about 50%, passing the limit was not always enough; inconclusive = no clear call, values can overlap the other calls; inactive = below about 31%
MITF act – MITF TRPM1 promoter activation in melanoma cells; SK-MEL-5 TRPM1-promoter luciferase, 24 h; % of positive control, neutral wells = 0; activation, % at 12.5 µM; actives 0.75% (n = 300,000); AID 588334;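 active = mean activation of at least 80% with every replicate also reaching 80%; inconclusive = mean reaches 80% but some replicate falls short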
Numbers stand for hits. Most compounds without a hit are left out; they make up all but 2.9% or so of the library.

What do the screens show for `O=C(N[C@@H]1CC[C@H](CCNC(=O)c2ccccc2F)O[C@H]1CO)c1ccc2c(c1)OCO2`?
esBAF inh: inactive

How did CNC[C@H]1OCCCC[C@H](C)Oc2ccc(NC(=O)c3ccncc3)cc2C(=O)N([C@H](C)CO)C[C@@H]1C do in these assays?
esBAF inh: inactive

What do the screens show for `CCCn1c(SCC(=O)NNC(=O)c2ccc(C)cc2)nnc1C(C)C`?
Wnt act: inactive; PvdQ inh: inactive; Glyco luc inh: inactive; esBAF inh: inactive; Vif imaging: 55; MITF act: inactive

How did CCCC(=O)Nc1ccc2c(c1)C(=O)N(C)C[C@@H](OC)[C@H](C)CN(Cc1cccc(F)c1)[C@H](C)CO2 do in these assays?
esBAF inh: inactive

What do the screens show for `O=C(C[C@H]1C=C[C@H](NC(=O)NC2CCCCC2)[C@@H](CO)O1)NCc1ccccc1`?
esBAF inh: inactive

Results for CCC(=O)N1[C@H](CO)[C@@H](c2ccccc2)[C@@H]1CN(CC)C(=O)c1ccccc1 ?
esBAF inh: inactive

Results for C[C@@H]1CN([C@@H](C)CO)C(=O)c2cc(NC(=O)C3CCCCC3)ccc2O[C@H]1CN(C)C(=O)NC1CCCCC1 ?
esBAF inh: inactive

How did CC(=O)N1[C@@H]2c3ccc(-c4cncnc4)c(=O)n3C[C@H]1[C@H](CO)[C@H]2C(=O)NC1Cc2ccccc2C1 do in these assays?
esBAF inh: inactive

How did COc1ccc(C(=O)Nc2ccc3ccccc3c2)cc1OC do in these assays?
Wnt act: inactive; PvdQ inh: inactive; Glyco luc inh: inactive; esBAF inh: 86; Vif imaging: inactive

What do the screens show for `CCCCNC(=O)c1cccc(NC(=O)C(=O)c2ccccc2NC(C)=O)c1`?
Wnt act: inactive; PvdQ inh: inactive; Glyco luc inh: inactive; esBAF inh: inactive; Vif imaging: inactive; MITF act: inactive

How did CN(CCc1ccccn1)S(=O)(=O)c1ccccc1F do in these assays?
Wnt act: inactive; PvdQ inh: inactive; Glyco luc inh: inactive; esBAF inh: inactive; Vif imaging: inactive

How did C[C@@H]1CN([C@H](C)CO)C(=O)Cc2cc(NC(=O)c3ccncc3)ccc2O[C@H]1CN(C)Cc1ccncc1 do in these assays?
esBAF inh: inactive

Results for O=C(NCC1COc2ccccc2O1)c1cccs1 (stereo not drawn) ?
Wnt act: inactive; PvdQ inh: inactive; Glyco luc inh: inactive; esBAF inh: inactive; Vif imaging: inactive; MITF act: inactive

What do the screens show for `Clc1ccc(/C=N\Nc2ccccc2)cc1`?
Wnt act: inactive; PvdQ inh: inactive; Glyco luc inh: inactive; esBAF inh: 42; Vif imaging: inactive

Results for COc1cccc(NC(=O)N(C)C[C@@H]2OCc3cnnn3CCCC(=O)N([C@H](C)CO)C[C@H]2C)c1 ?
esBAF inh: inactive

Results for CCCCCc1ccc(-c2cn(Cc3ccc(C(=O)c4ccccc4)cc3)nn2)cc1 ?
Wnt act: inactive; PvdQ inh: inactive; Glyco luc inh: inactive; esBAF inh: 53; Vif imaging: inactive; MITF act: inactive

How did COc1ccc(NC(=S)c2ccncc2)cc1 do in these assays?
Wnt act: inactive; PvdQ inh: inactive; Glyco luc inh: inactive; Vif imaging: inactive; MITF act: inactive

Results for COc1ccc(N=C2C(=S)N(c3ccc(OC)cc3)C(=NS(=O)(=O)c3ccccc3)N2c2ccccc2)cc1 ?
Wnt act: 68; PvdQ inh: inactive; Glyco luc inh: inactive; Vif imaging: inactive; MITF act: inactive

Results for C[C@H](CO)N1C[C@H](C)[C@@H](CN(C)S(=O)(=O)c2ccc(Cl)cc2)Oc2c(NC(=O)CCCCCC(=O)Nc3ccccc3N)cccc2C1=O ?
esBAF inh: inactive

Results for C[C@@H](NC(=O)C[C@H]1CC[C@H]2[C@@H](COC[C@H](O)CN2C(=O)Nc2cc(Cl)cc(Cl)c2)O1)c1ccccc1 ?
esBAF inh: inactive

Results for Nc1nc2ccc(C(=O)Nc3ccc(N4CCOCC4)cc3)cc2s1 ?
Wnt act: inactive; PvdQ inh: inactive; Glyco luc inh: inactive; esBAF inh: 51; Vif imaging: inactive; MITF act: inactive

What do the screens show for `CC(C)(C)OC(=O)NNC(=S)NC1CCCCC1`?
Wnt act: 46; PvdQ inh: inactive; Glyco luc inh: inactive; Vif imaging: inactive; MITF act: inactive

What do the screens show for `CC(C)NC(=O)Nc1cccc2c1O[C@@H](CN(C)S(C)(=O)=O)[C@@H](C)CN([C@@H](C)CO)C2=O`?
esBAF inh: inactive

What do the screens show for `CCCn1c(=O)c(C(=O)Nc2cccc(C)n2)c(O)c2ccccc21`?
Wnt act: inactive; PvdQ inh: inactive; Glyco luc inh: inactive; esBAF inh: 50; Vif imaging: inactive; MITF act: inactive

Results for O=C(c1cc2ccccc2oc1=O)N(Cc1ccco1)C1CCS(=O)(=O)C1 (stereo not drawn) ?
PvdQ inh: inactive; Glyco luc inh: inactive; esBAF inh: 82; Vif imaging: inactive; MITF act: inactive

How did Cc1ccc2nc(-c3cccc(Cl)c3)c(Cc3ccsc3)n2c1 do in these assays?
Wnt act: inactive

What do the screens show for `Oc1[nH]c2ccccc2c1C=Nc1ccc2c(c1)OCO2`?
Wnt act: 38.8; PvdQ inh: inactive; Glyco luc inh: inactive; esBAF inh: 57.0; MITF act: inconclusive

What do the screens show for `COc1ccc2cc(C(=O)OC(C)C)sc(=O)c2c1OC`?
PvdQ inh: inactive; Glyco luc inh: inactive; esBAF inh: 53; Vif imaging: inactive; MITF act: inactive

What do the screens show for `CC(=O)c1cccc(NC(=S)NC(=O)c2ccccc2Cl)c1`?
PvdQ inh: inactive; Glyco luc inh: inactive; Vif imaging: inactive; MITF act: inactive

Results for C[C@H](CO)N1C[C@H](C)[C@H](CN(C)C(=O)C2CCOCC2)Oc2ncc(C#Cc3cccc(F)c3)cc2C1=O ?
esBAF inh: inactive

What do the screens show for `O=C(Nc1nnc(SCc2ccccc2F)s1)C1=COCCO1`?
Wnt act: inactive; PvdQ inh: inactive; Glyco luc inh: inactive; esBAF inh: inactive; Vif imaging: inactive; MITF act: inactive

What do the screens show for `C[C@H]1CN([C@@H](C)CO)C(=O)c2cc(NC(=O)Nc3ccccc3)ccc2O[C@H]1CN(C)S(=O)(=O)c1cccs1`?
esBAF inh: inactive

How did O=C1c2ccccc2NC(c2cccc(Cl)c2)N1N=C1CCCCCC1 (stereo not drawn) do in these assays?
Wnt act: inconclusive; PvdQ inh: inactive; Glyco luc inh: inactive; esBAF inh: 55; Vif imaging: inactive; MITF act: 92

Screening data deposited in PubChem BioAssay by Broad Institute.
